Results taken from the supplement of paper PMC13380429.

System: Vero E6 infected with SARS-CoV-2
Experiment: inhibition of SARS-CoV-2 cytopathic effect; higher = more antiviral protection, active = above 15
Details: 48 h

Measured: inhibition of SARS-CoV-2 cytopathic effect

C[N+]1(CCCCC[N+]2(C)CCCC2)CCCC1 [pentolinium]
inactive: 1 nM 2.83% | 8.33 nM 4.75% | 100 nM 5.22% | 833.33 nM 4.57% | 10000 nM 0.64%

Cc1cc2sc(NC(=O)Cc3ccccc3)nc2cc1Cl
inactive: 1 nM 2.05% | 8.33 nM 2.12% | 100 nM 2.19% | 833.33 nM 0.81% | 10000 nM 3.87%

CO[C@H]1O[C@@H]2O[C@@]3(C)CC[C@H]4[C@H](C)CC[C@@H]([C@H]1C)[C@@]24OO3 [artemether]
inactive: 1 nM 7.32% | 8.33 nM 4.82% | 100 nM 2.64% | 833.33 nM -2.72% | 10000 nM 0.52%

CC(C)[C@H](N)C(=O)OCCOCn1cnc2c(=O)nc(N)[nH]c21 [valaciclovir]
inactive: 1 nM 0.01% | 8.33 nM 0.27% | 100 nM 1.58% | 833.33 nM 0.1% | 10000 nM -2.93%

CCOC(=O)C1=C(C)NC(c2ccccc2)=C(C(=O)OCc2ccc([N+](=O)[O-])cc2)[C@@H]1C#Cc1ccccc1
inactive: 1 nM 2.05% | 8.33 nM -1.34% | 100 nM 0.42% | 833.33 nM 1.51% | 10000 nM 3.9%

CCC1(c2ccccc2)C(=O)N(COC)C(=O)N(COC)C1=O [eterobarb]
inactive: 1 nM -0.71% | 8.33 nM 0.82% | 100 nM -1.29% | 833.33 nM -0.57% | 10000 nM 0.84%

COc1cccc(-c2cc(NCc3ccc4c(c3)OCO4)nc(N)n2)c1
inactive: 1 nM 0.39% | 8.33 nM -1.05% | 100 nM 0.16% | 833.33 nM -2.75% | 10000 nM -1.99%

CC(C)(C)NCC(O)COc1cccc2[nH]c(C#N)cc12 (stereo not given) [cyanopindolol]
inactive: 1 nM 1.56% | 8.33 nM 1.94% | 100 nM 0.47% | 833.33 nM -2.7% | 10000 nM -1.96%

Cc1cc(C)c(CNC(=O)c2cc(-c3ccc(N4CCN(C)CC4)nc3)cc3c2c(C)cn3C(C)C)c(=O)[nH]1
inactive: 1 nM -3.53% | 8.33 nM -2.54% | 100 nM -3.49% | 833.33 nM -2.29% | 10000 nM -3.02%

Cc1cc(NCCO)nc(-c2ccc(Br)cc2)n1
inactive: 1 nM 1.81% | 8.33 nM -1.79% | 100 nM -0.15% | 833.33 nM 0.73% | 10000 nM -2.57%

Cc1cc(C)c(N)c(C#Cc2cccc(F)c2)n1
inactive: 1 nM 1.69% | 8.33 nM -1.37% | 100 nM 0.6% | 833.33 nM 3.1% | 10000 nM 1.98%

CC(C)NCCCn1c(Sc2cc3c(cc2I)OCO3)nc2c(N)ncnc21
inactive: 1 nM -3.36% | 8.33 nM -0.68% | 100 nM -0.95% | 833.33 nM -7.21% | 10000 nM -3.3%

Cn1c(=O)cnn(CCCCN2CCN(c3ncccn3)CC2)c1=O
inactive: 1 nM 0.44% | 8.33 nM -0.24% | 100 nM 1.14% | 833.33 nM -0.77% | 10000 nM 1.05%

O=C(CCCN1CCN(c2ccccn2)CC1)c1ccc(F)cc1 [azaperone]
inactive: 1 nM 0% | 8.33 nM -7.58% | 100 nM -6.03% | 833.33 nM -5.15% | 10000 nM 0.26%

O=C1[C@H]2CCCC[C@H]2C(=O)N1CCCCN1CCN(c2nsc3ccccc23)CC1 [perospirone]
inactive: 1 nM -1.38% | 8.33 nM 3.93% | 100 nM 3.52% | 833.33 nM 3.58% | 10000 nM -1.69%

COC[C@H](NC(=O)c1cnc(C)s1)C(=O)N[C@@H](COC)C(=O)N[C@@H](Cc1ccccc1)C(=O)[C@@]1(C)CO1 [oprozomib]
active: 100 nM 38.6% | 833.33 nM 34.5% | 10000 nM 24.7%
inactive: 1 nM 0.33% | 8.33 nM 3.66%

O=c1cc[nH]c(=S)[nH]1 [2-thiouracil]
inactive: 1 nM 3.22% | 8.33 nM 2.55% | 100 nM 2.51% | 833.33 nM 0.11% | 10000 nM -0.68%

CC(OC(=O)OC1CCCCC1)OC(=O)C1=C(CSc2nnnn2CCN(C)C)CS[C@@H]2[C@H](NC(=O)Cc3csc(N)n3)C(=O)N12 (stereo not given in full) [cefotiam-cilexetil]
inactive: 1 nM -0.8% | 8.33 nM 0.27% | 100 nM 0.74% | 833.33 nM 0.5% | 10000 nM -0.94%

NC(=O)c1ccc(-c2nc(-c3ccccn3)c(-c3ccc4c(c3)OCO4)[nH]2)cc1
inactive: 1 nM -0.24% | 8.33 nM 0.7% | 100 nM 0.26% | 833.33 nM -3.74% | 10000 nM -3.14%

COc1ccc(/C=C/C(=O)O)cc1 [trans-4-methoxycinnamic-acid]
inactive: 1 nM 1.02% | 8.33 nM -0.31% | 100 nM -1.64% | 833.33 nM -0.87% | 10000 nM -1.56%

CC(C)N(CCCNC(=O)Nc1ccc(C(C)(C)C)cc1)C[C@H]1O[C@@H](n2cc(Br)c3c(N)ncnc32)[C@H](O)[C@@H]1O
inactive: 1 nM 0.32% | 8.33 nM 9.52% | 100 nM -1.5% | 833.33 nM -1.25% | 10000 nM 0.03%

C/C=C(/C)C(=O)O[C@H]1C(C)=C[C@]23C(=O)[C@@H](C=C(CO)[C@@H](O)[C@]12O)[C@H]1[C@@H](C[C@H]3C)C1(C)C [ingenol-mebutate]
inactive: 1 nM -1.66% | 8.33 nM -1.76% | 100 nM -8.12% | 833.33 nM -7.76% | 10000 nM -8.66%

Cc1cc(N2CCOCC2)cc2[nH]c(-c3c(NC[C@@H](O)c4cccc(Cl)c4)cc[nH]c3=O)nc12
inactive: 1 nM -1.74% | 8.33 nM -0.03% | 100 nM -2.39% | 833.33 nM -2.43% | 10000 nM -13.9%

CC(=O)Oc1ccccc1C(=O)Oc1cccc(CO[N+](=O)[O-])c1
inactive: 1 nM -1.24% | 8.33 nM -0.2% | 100 nM -0.7% | 833.33 nM 0.32% | 10000 nM 3.31%

COc1ccc(/C=C\c2cc(OC)c(OC)c(OC)c2)cc1OP(=O)(O)O [fosbretabulin]
inactive: 1 nM 0.43% | 8.33 nM 0.77% | 100 nM -1.34% | 833.33 nM -0.84% | 10000 nM -0.38%

C/C(=C\C(=O)OCCCCCCCCC(=O)O)C[C@@H]1OC[C@H](C[C@@H]2O[C@H]2[C@@H](C)[C@H](C)O)[C@@H](O)[C@H]1O [mupirocin]
inactive: 1 nM -1.43% | 8.33 nM -0.61% | 100 nM 0.52% | 833.33 nM 2.09% | 10000 nM 1.36%

C[C@H](Nc1ncnc2[nH]cnc12)c1nc2ccc(F)cc2c(=O)n1-c1ccccc1 [acalisib]
inactive: 1 nM 0.46% | 8.33 nM -0.64% | 100 nM 0.1% | 833.33 nM -0.64% | 10000 nM -5.35%

CC1(C)C(=O)N(c2ccc(C#N)c(C(F)(F)F)c2)C(=O)N1CCCCO
inactive: 1 nM 2.69% | 8.33 nM 0.32% | 100 nM 4.71% | 833.33 nM 0.45% | 10000 nM 1.21%

Oc1ccc(-c2c(-c3ccccc3)nn3c(C(F)(F)F)cc(C(F)(F)F)nc23)cc1
inactive: 1 nM 0.08% | 8.33 nM 0.21% | 100 nM -0.05% | 833.33 nM -1.7% | 10000 nM 11.9%

Clc1cccc(-c2nnnn2Cc2cccnc2)c1Cl
inactive: 1 nM -1.94% | 8.33 nM -0.7% | 100 nM 0.71% | 833.33 nM -2.59% | 10000 nM -3.45%

c1ccc(CCCN2CCN(CCOC(c3ccccc3)c3ccccc3)CC2)cc1
inactive: 1 nM 0.71% | 8.33 nM 0.97% | 100 nM -0.18% | 833.33 nM 0.61% | 10000 nM -1.85%

CCC[C@H](NC(=O)/C(C#N)=C/c1cccc(Br)n1)c1ccccc1
inactive: 1 nM 1.89% | 8.33 nM 1.78% | 100 nM -0.09% | 833.33 nM 4.12% | 10000 nM -5.9%

CCOC(=O)[C@H](CCc1ccccc1)N[C@H]1CCc2ccccc2N(CC(=O)O)C1=O [benazepril]
inactive: 1 nM 2.45% | 8.33 nM 4.14% | 100 nM 3.52% | 833.33 nM -1.12% | 10000 nM 1.56%

NCC[C@H](O)C(=O)N[C@@H]1C[C@H](N)[C@@H](O[C@H]2O[C@H](CN)[C@@H](O)[C@H](O)[C@H]2O)[C@H](O)[C@H]1O[C@H]1O[C@H](CO)[C@@H](O)[C@H](N)[C@H]1O [amikacin]
inactive: 1 nM -1.45% | 8.33 nM 0.75% | 100 nM 0.51% | 833.33 nM 2.36% | 10000 nM -0.28%

Cc1cnc(-c2cnc(NCCNc3ccc(C#N)cn3)nc2-c2ccc(Cl)cc2Cl)[nH]1
inactive: 1 nM 2.72% | 8.33 nM 3.19% | 100 nM -2.16% | 833.33 nM 3.98% | 10000 nM 12.1%

Cc1c(N(C)C)c(=O)n(-c2ccccc2)n1C [amidopyrine]
inactive: 1 nM -14.8% | 8.33 nM -9.18% | 100 nM -12% | 833.33 nM -13.2% | 10000 nM -11.7%

CC(C)N[C@H]1CCn2c(=O)[nH]c3cccc(c32)[C@@H]1O [zilpaterol]
inactive: 1 nM 0.575% | 8.33 nM -0.6% | 100 nM -1.14% | 833.33 nM -1.59% | 10000 nM -2.51%

NS(=O)(=O)c1cc2c(cc1Cl)N=CNS2(=O)=O [chlorothiazide]
inactive: 1 nM 0.29% | 8.33 nM 0% | 100 nM -0.95% | 833.33 nM -0.05% | 10000 nM -0.76%

CCN(CC)CCOC(=O)C1(c2ccccc2)CCCC1 [caramiphen]
inactive: 1 nM -4.57% | 8.33 nM -4.75% | 100 nM -1.97% | 833.33 nM -0.96% | 10000 nM -3.45%
